SMN2 splice enh: SMN2 splice variant enhancement. HEK293 SMN2-luciferase splicing reporter, luminescence, 30-36 h. Potency, µM (titrated, usually from 46.1 µM), for the others: at the highest dose activity change, positive = activation, actives largely listed as activators. hit rate 2.8% among 210,000. AID 1458; further: % of control where 0% means no effect; nearly all actives have a fitted effect of over 55% in size
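qHTS luciferase splicing reporter: luminescence rises when SMN2 exon 7 is included in transfected HEK293 cells. Compound exposure lasted 30-36 h at 37C, with 4.5 mM final sodium butyrate as control, followed by a ONE-Glo read.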
KinaseGlo FLuc: blocks Kinase-Glo luciferase, a counter-screen artifact. Kinase-Glo luciferase, ATP luminescence, 8 min. Potency, µM (series often up to 38.3 µM), without a hit: at the highest dose activity change, negative = inhibition, most hits filed as inhibitors. hit rate 0.28% among 200,000; further: on the % scale 0 is the no-effect control and ±100 the full control effect; nearly all actives have a fitted effect of over 60% in size
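Light output from Kinase-Glo luciferase with luciferin and 10 uM ATP in 50 mM imidazole pH 7.2, KCl, MgCl2, Tween 20, BSA; compound pin-delivered, 8-min ambient incubation, then luminescence read.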
FLuc modulator: firefly luciferase modulation, counter-screen for miR-21 project; hit rate 6.9% among 360,000; AID 588342; Potency, µM (top dose mostly 57.5 µM), without a hit: top-dose activity change, negative = inhibition, hits mostly inhibitors; purified FLuc, Km substrates, luminescence inhibition; P08659;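 further: plate controls were vehicle for no effect and reference inhibitor for full effect; nearly all actives have a fitted effect of over 55% in size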
Target sequence (P08659 whole entry, looked up): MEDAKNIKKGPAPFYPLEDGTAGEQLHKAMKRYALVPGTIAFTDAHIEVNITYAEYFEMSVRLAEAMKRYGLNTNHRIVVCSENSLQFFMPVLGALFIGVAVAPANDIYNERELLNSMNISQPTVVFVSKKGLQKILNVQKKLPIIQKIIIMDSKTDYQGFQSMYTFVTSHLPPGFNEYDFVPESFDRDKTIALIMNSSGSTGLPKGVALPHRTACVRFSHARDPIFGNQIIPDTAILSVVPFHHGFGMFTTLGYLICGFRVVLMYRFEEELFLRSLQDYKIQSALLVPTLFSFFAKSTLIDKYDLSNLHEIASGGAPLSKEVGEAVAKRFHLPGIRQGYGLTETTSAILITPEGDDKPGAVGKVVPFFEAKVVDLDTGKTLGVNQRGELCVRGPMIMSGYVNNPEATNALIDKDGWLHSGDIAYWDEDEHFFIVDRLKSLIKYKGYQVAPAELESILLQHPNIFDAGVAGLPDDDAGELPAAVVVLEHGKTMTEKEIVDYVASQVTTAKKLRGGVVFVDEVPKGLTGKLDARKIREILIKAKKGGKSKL
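Biochemical qHTS of compounds, final roughly 60 µM downward over six points, against 10 nM purified firefly luciferase using Km concentrations of substrates (10 uM D-luciferin, 10 uM ATP) in Tris acetate pH 7.5 buffer; luminescence output.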
Rab9 promoter act: activates the Rab9 promoter; Huh7 Rab9 promoter-luciferase reporter, luminescence, 24 h; Potency, µM (series often up to 9.22 µM), for the others: top-dose activation, negative = inhibition, hits mostly activators; hit rate 2.8% among 320,000; AID 485297; further: % of control where 0% means no effect; nearly all actives have a fitted effect of over 60% in size
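Luminescence read-out: Huh7 cells stably expressing Rab9-luciferase, treated 24 h with compound at 37 °C, then lysed with luciferase reagent for 10 min at ambient before reading.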
ELG1 genotox: genotoxicity induction in ELG1-luciferase HEK293T cells; HEK293T ELG1-luciferase reporter, luminescence, 16 h; Potency, µM (series often up to 46 µM), inactives show at the top dose activity change, positive = activation, actives largely listed as activators; hit rate 1.3% among 330,000; AID 504466; further: % of control where 0% means no effect; nearly all actives have a fitted effect of over 60% in size
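HEK293T cells expressing luciferase-tagged ELG1 were exposed to compound or DMSO vehicle for 16 hr at 37 °C and 5% CO2. Luciferase activity was then measured with ONE-Glo after 30 min at room temperature.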
NPC1 prom act: NPC1 promoter activation. Huh7 NPC1 promoter luciferase reporter, 24 h. Potency, µM (titrated, usually from 9.22 µM), inactives show top-dose activation, most hits filed as activators. hit rate 2.4% among 320,000. AID 485313; further: % of control where 0% means no effect; nearly all actives have a fitted effect of over 60% in size
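NPC1 promoter–luciferase Huh7 cells; 24 h compound; luminescence.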
Active calls of the source: *; ? = inconclusive; / = no result given. Compounds with a hit are over-represented: about 7.5% of the library has one in this group of screens. The call rests on the fitted dose curve; in most records, active means well fitted curve in the direction sought with a large enough effect; inconclusive means small, poorly fitted or top-dose-only effect, or another doubt; inactive means no such curve, though single readings can be large; an effect the other way counts as inactive or inconclusive. Potency means the concentration at half of the fitted maximal effect.

SMILES	SMN2 splice enh	KinaseGlo FLuc	FLuc modulator	Rab9 promoter act	ELG1 genotox	NPC1 prom act
COC(=O)c1cnn(-c2nc(-c3ccccc3)cs2)c1N	/	/	2.7µM*	?	?	?
CCOC(=O)N1CCN(c2ccc(S(=O)(=O)N3CCC(C)CC3)cc2[N+](=O)[O-])CC1	/	/	/	2%	-1%	-7%
Cc1nc(-c2coc3c(O)c(O)ccc3c2=O)cs1	22µM*	-16%	/	/	/	/
Cc1ccc(NC(=O)c2cc(-c3ccc(F)cc3)on2)cc1C	-1%	1%	0%	3%	15%	2%
O=C(COc1ccc(Cl)cc1)Nc1cccc(S(=O)(=O)NC2=NCCCCC2)c1	/	/	15µM*	-6%	16%	3%
COc1ccc(C(=O)NNC(=S)NC(=O)/C=C/c2cccs2)cc1	/	?	2.7µM*	3.5µM*	21µM*	3.5µM*
CCOC(=O)CN1C(=O)S/C(=C/C=C/c2ccc(N(C)C)cc2)C1=O	?	-5%	4.8µM*	3.5µM*	?	?
O=C(CSc1nnc(SCc2ccccc2)s1)N/N=C/C=C\c1ccco1	-4%	-1%	?	-7%	-2%	-2%
Cc1ccc2nc(-c3ccc(NC(=O)CSCC(=O)O)cc3)sc2c1	/	/	1.7µM*	2.8µM*	?	4µM*
COc1cc(OC)c(C(=O)N/N=C/c2ccoc2)cc1OC	/	/	-8%	7%	?	0%
C=CCOc1c(Br)cc(/C=C2/NC(=S)N(C(C)=O)C2=O)cc1OC	9%	4%	1.5µM*	-3%	23%	0%
O=[N+]([O-])c1ccccc1CSc1nc2ccccc2o1	20µM*	-4%	19µM*	?	?	?
COC(=O)c1cc(S(=O)(=O)N(Cc2ccccc2)C(C)(C)C)c[nH]1	/	/	7%	-8%	-7%	-24%
C=CCOC(=O)N[C@@H](c1cccs1)C(C(C)=O)C(C)=O	-5%	0%	/	/	/	/
CSc1ccc(CCNC(=O)c2cc3c(-c4ccccc4F)nn(C)c3s2)cc1	-6%	/	-13%	/	/	/
O=C(Nc1nc2ccc(S(=O)(=O)N3CCCCC3)cc2s1)c1cccnc1	-7%	-3%	?	-4%	-1%	4%
COc1cccc(C(=O)Nc2ccc(C(=O)O)cc2)c1	/	/	?	0%	1%	6%
CCCSc1nsc(NC(=O)CC)n1	/	?	0.67µM*	0.11µM*	?	0.28µM*
CC1=C(c2ccc(C)c(C)c2)S(=O)(=O)N=C1N1CCC(C(=O)N2CCCCC2)CC1	/	/	-7%	/	/	/
O=[N+]([O-])c1ccc(O)c(/C=N/Nc2ccccn2)c1	-86%	-1%	4%	-25%	14%	-15%
Cc1ccc(NC(=O)c2cc(S(=O)(=O)N3CCC4(CC3)OCCO4)ccc2F)cc1Cl	/	/	-8%	/	/	/
O=C(COC(=O)c1ccccc1N1C(=O)C2C3CCC(C3)C2C1=O)c1ccccc1 (stereo not drawn)	-5%	-3%	-12%	-9%	1%	-2%
O=C1C(C2=NC(C(=O)O)C3C(=O)N(c4ccccc4)C(=O)C23)=C(O)c2ccccc21 (stereo not drawn)	-7%	?	12µM*	0%	-4%	-1%
Cc1ccc(CNc2ncnc3c2nnn3C)cc1	/	/	-5%	/	/	/
CC(=O)c1ccc(OCc2cc(C(=O)N3CCCCCCC3)no2)cc1	/	/	?	28%	-6%	14%
SMILES	SMN2 splice enh	KinaseGlo FLuc	FLuc modulator	Rab9 promoter act	ELG1 genotox	NPC1 prom act
CCOC(=O)CC(=O)CSc1nc2c(cc1C#N)CCC2	-4%	-1%	13µM*	6%	2%	-2%
Cc1cccc(-c2nsc(SCC(=O)N3CCCC3)n2)c1	14µM*	-5%	6µM*	1.4µM*	?	1.6µM*
CCCCOC(=O)Nc1ccc(C(C)C)cc1	14µM*	0%	9.5µM*	?	?	?
COC(=O)NC1C=CCCC1C(C)=O (stereo not drawn)	-1%	1%	/	/	/	/
Cc1cc(C)c2c(N)c(C(=O)Nc3ccccc3C(F)(F)F)sc2n1	/	/	-15%	/	/	/
COc1cccc(CNC(=O)CC(c2ccc(C)cc2)N2Cc3ccccc3C2=O)c1 (stereo not drawn)	/	/	1%	/	/	/
Cc1ccc(NC(=O)c2ccc3nc[nH]c3c2)nc1	/	/	2%	1%	10%	3%
O=C(Nc1ccccn1)c1ccc(Cl)c(S(=O)(=O)N2CCCCCC2)c1	/	/	21µM*	?	-1%	19%
O=[N+]([O-])c1ccc2oc(C3CCCCC3)nc2c1	/	1%	17µM*	?	?	15%
CCOC(=O)N1CCN(C(=O)CNC(=O)c2nn(-c3ccc(OC)cc3OC)c(=O)c3ccccc23)CC1	/	/	3.8µM*	19%	?	15%
COc1ccc(-n2nc(C(=O)NCC(=O)N3CCCC3)c3ccccc3c2=O)c(OC)c1	/	/	13µM*	8%	10%	-2%
O=C(O)c1ccc(N/C(=N\S(=O)(=O)c2ccc(Cl)cc2)c2ccccc2)cc1	/	/	-18%	-1%	2%	-3%
CCCOc1ccc(Cn2c(=O)sc3ccccc32)cc1	-18%	/	-14%	/	/	/
CN(C)/C=N/c1nc2ccc3c(c2s1)CCCC3	14µM*	1%	6µM*	3.5µM*	?	2.5µM*
Clc1ccc(OCCSc2ncccn2)cc1	25µM*	-3%	6.7µM*	3.5µM*	8.2µM*	2.5µM*
CC(C)(C)c1ccc(-c2nc(NC(=O)CSc3ncnc4sc5c(c34)CCCC5)ns2)cc1	-6%	/	-2%	/	/	/
Cc1ccc(C(=O)NC(Cc2c[nH]c3ccccc23)C(=O)O)cc1 (stereo not drawn)	2%	-3%	?	1%	0%	3%
O=C(O)c1ccc(-c2nc(-c3ccc(Cl)cc3)cs2)cc1	4.5µM*	1%	0.95µM*	0.32µM*	19%	?
Cc1ccc(C)c(NC(=O)c2cc(S(=O)(=O)N3CCCCCC3)ccc2F)c1	/	/	3%	/	/	/
COc1ccc2cc(C(=O)/C=C/c3cc(OC)c(O)c(OC)c3)ccc2c1	/	/	1.9µM*	-1%	-37%	?
CCN(C(=O)c1cc2cc(Br)cc(OC)c2oc1=O)c1ccccc1	5%	/	2%	/	/	/
COc1cccc(/C=N/Nc2nn3cnnc3c3ccccc23)c1	-4%	3.5µM*	11µM*	16%	8%	25%
CC(C)CC(=O)Nc1cccc(-c2nc3ccccc3[nH]2)c1	?	/	17µM*	-6%	-2%	2%
CCOc1ccc(NC(=O)CSc2ccc(-c3sc(-c4ccccc4)nc3C)nn2)cc1	/	/	-17%	/	/	/
